Records with an inconclusive call do not appear. Active and inactive are the calls of the source. Unless noted, the call rests on the fitted dose curve; in most records, active means well fitted curve in the direction sought with a large enough effect in the repeat runs; inconclusive means weak or mixed curves; inactive means no such curve, though single readings can be large; an effect the other way counts as inactive or inconclusive.
What was measured:
[1] = qHTS assay to identify small molecule agonists of the NFkB signaling pathway (AID 1159509; active means well fitted curve in the direction sought with a large enough effect in the signal ratio in the repeat runs, not every such curve was filed as active; the % refers to the signal ratio; further: series mostly up to about 61 µM; on the % scale 0 is the no-effect control and ±100 the full control effect)
Summary of the method: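 Beta-lactamase reporter assay run in quantitative high-throughput format on an NF-kB-responsive ME-180 line, with 5 hr compound treatment and a FRET-based blue/green fluorescence readout.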

[2] = qHTS assay to identify small molecule agonists of the NFkB signaling pathway - cell viability counter screen (AID 1159515; calls by dose curve; further: series mostly up to about 61 µM; on the % scale 0 is the no-effect control and ±100 the full control effect; nearly all actives have a fitted effect of over 55% in size)
Summary of the method: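 Cells are seeded (2,000 NFkB-bla ME-180 per well), rested overnight, and dosed with DMSO-dissolved compounds for 5 hr at 37 C. Viability is then read by CellTiter-Glo luminescence after 30 min at room temperature.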

[3] = qHTS assay to identify small molecule agonists of the endoplasmic reticulum stress response signaling pathway - cell viability counter screen (AID 1159517; calls by dose curve;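 further: HeLa cells carrying an ER stress response element beta-lactamase reporter; series mostly up to about 61 µM; on the % scale 0 is the no-effect control and ±100 the full control effect; nearly all actives have a fitted effect of over 50% in size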)
Summary of the method: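 After overnight attachment, ESRE-bla HeLa cells were treated with Tox21 library compounds for 5 hr. CellTiter-Glo luminescence, read 30 min post-addition at room temperature, reported viability.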

[4] = qHTS assay to identify small molecule antagonists of the retinoid-related orphan receptor gamma (ROR-gamma) signaling pathway - cell viability counter screen (AID 1159520); further: on the % scale 0 is the no-effect control and ±100 the full control effect; nearly all actives have a fitted effect of over 50% in size
Summary of the method: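 Cytotoxicity was read from cellular ATP (CellTiter-Glo luminescence) after 16 hr at 37 C with 1 uM doxycycline induction. The inducer was added 2 hr after compound transfer to Tet-on ROR gamma CHO cells.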

[5] = qHTS assay to identify small molecule agonists of the AP-1 signaling pathway - cell viability counter screen (AID 1159525; calls by dose curve; further: nearly all actives have a fitted effect of over 55% in size)
Summary of the method: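 Intracellular ATP by Cell Titer Glo luminescence (30 min, RT) in the same ME-180 AP-1-bla wells after the 5 h compound exposure at 37 °C. Normalised to tetra n-octyl ammonium bromide and DMSO controls.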

[6] = qHTS assay to identify small molecule agonists of the AP-1 signaling pathway (AID 1159526; calls by dose curve; further: on the % scale 0 is the no-effect control and ±100 the full control effect)
[7] = target: Retinoic acid receptor RXR-alpha (Homo sapiens) (UniProt P19793); test: qHTS assay to identify small molecule agonists of the RXR signaling pathway (AID 1159527; calls by dose curve; further: nearly all actives have a fitted effect of over 35% in size; further: potency means the concentration at half of the fitted maximal effect)
Summary of the method: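 Cells plated at 2,000/well, rested 5 hr at 37 C, pin-dosed with DMSO compound solutions, incubated 16 hr, then loaded with B/G FRET substrate for 2 hr at RT before dual-emission fluorescence reading.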

[8] = qHTS assay to identify small molecule antagonists of the retinoid acid receptor (RAR) signaling pathway - cell viability counter screen (AID 1159551); further: on the % scale 0 is the no-effect control and ±100 the full control effect; nearly all actives have a fitted effect of over 35% in size
Summary of the method: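 Cells (C3RL4) are plated, incubated overnight, dosed with compound in DMSO, then given retinol at 1 uM final. After 6 h at 37 C, CellTiter-Glo is added and luminescence read following 30 min at room temperature.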

[9] = qHTS assay to identify small molecule antagonists of the retinoic acid receptor (RAR) signaling pathway (AID 1159552; further: on the % scale 0 is the no-effect control and ±100 the full control effect; nearly all actives have a fitted effect of over 50% in size)
Summary of the method: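 Retinol at 1 uM final stimulated RARE-luciferase expression in C3RL4 cells exposed to test compounds for 6 hr at 37 C. Reduced luminescence, read 30 min after detection reagent, indicated pathway antagonism.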

[10] = target: Nuclear receptor ROR-gamma (Homo sapiens) (UniProt P51449); test: qHTS assay to identify small molecule antagonists of the retinoid-related orphan receptor gamma (ROR-gamma) signaling pathway (AID 1159521;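 further: CHO cells with doxycycline inducible ROR-gamma driving an RORE luciferase reporter; top concentration of the series differs between compounds; on the % scale 0 is the no-effect control and ±100 the full control effect; nearly all actives have a fitted effect of over 50% in size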)
Summary of the method: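 Cells were plated, rested 4 h at 37 C, exposed to compounds for 2 h, then given 1 uM final doxycycline hyclate to induce RORγ expression. After 16 h, ONE-Glo luminescence from the ROR response element reporter was measured.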

[11] = qHTS assay to identify small molecule agonists of the retinoic acid receptor (RAR) signaling pathway (AID 1159553); further: on the % scale 0 is the no-effect control and ±100 the full control effect
Summary of the method: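 Seed C3RL4 reporter cells at 1,000 per well and incubate overnight at 37 C. Add compounds in DMSO, incubate 6 hr. Add luciferase reagent, wait 30 min at room temperature, read luminescence.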

[12] = qHTS assay to identify small molecule agonists of the RXR signaling pathway - cell viability counter screen (AID 1159529)
Summary of the method: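 Steps: seed RXR-alpha-UAS-bla HEK 293T cells in assay medium containing 2% charcoal-stripped FBS; incubate 5 hr; add compounds in DMSO; incubate 16 hr at 37 C; after the bla read, add CellTiter-Glo and read luminescence at 30 min.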

[13] = qHTS assay to identify small molecule antagonists of the vitamin D receptor (VDR) signaling pathway - cell viability counter screen (AID 743225)
Summary of the method: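 HEK293T VDR-bla; cpd + 1a,25-(OH)2D3 3 nM final, 16 h 37C/5% CO2; B/G FRET substrate 2 h RT; then CellTiter-Glo 30 min RT, luminescence.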

[14] = qHTS assay to identify small molecule agonists of the endoplasmic reticulum stress response signaling pathway (AID 1159516; active means well fitted activation curve with a large enough effect in the signal ratio in the repeat runs, not every such curve was filed as active; the % refers to the signal ratio; further: on the % scale 0 is the no-effect control and ±100 the full control effect)
Summary of the method: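 Cells are seeded at 1,500 per well and incubated overnight. Compounds in DMSO are added for 5 hr at 37 C, then beta-lactamase FRET substrate for 2 hr at room temperature, and fluorescence at 460 and 530 nm is measured.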

[15] = qHTS assay to identify small molecule antagonists of the estrogen related receptor (ERR) signaling pathway - cell viability counter screen (AID 1224818)
Summary of the method: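 ERR cells, 2,000/well; 6 h settle at 37 C/5% CO2; compound pin transfer (DMSO); 17.5 h at 37 C; CellTiter-Fluor, 30 min, fluorescence read.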

[16] = qHTS assay to identify small molecule antagonists of the estrogen related receptor signaling pathway with the pleiotropic PPARgamma coactivator (PGC) cell viability counter screen (AID 1224822)
Summary of the method: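 Multiplexed viability counter screen run in PGC/ERR cells treated with compounds for 17.5 h at 37 C; live-cell protease signal measured by CellTiter-Fluor fluorescence.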

Retinoic acid receptor RXR-alpha (Homo sapiens), sequence (P19793 whole entry, looked up): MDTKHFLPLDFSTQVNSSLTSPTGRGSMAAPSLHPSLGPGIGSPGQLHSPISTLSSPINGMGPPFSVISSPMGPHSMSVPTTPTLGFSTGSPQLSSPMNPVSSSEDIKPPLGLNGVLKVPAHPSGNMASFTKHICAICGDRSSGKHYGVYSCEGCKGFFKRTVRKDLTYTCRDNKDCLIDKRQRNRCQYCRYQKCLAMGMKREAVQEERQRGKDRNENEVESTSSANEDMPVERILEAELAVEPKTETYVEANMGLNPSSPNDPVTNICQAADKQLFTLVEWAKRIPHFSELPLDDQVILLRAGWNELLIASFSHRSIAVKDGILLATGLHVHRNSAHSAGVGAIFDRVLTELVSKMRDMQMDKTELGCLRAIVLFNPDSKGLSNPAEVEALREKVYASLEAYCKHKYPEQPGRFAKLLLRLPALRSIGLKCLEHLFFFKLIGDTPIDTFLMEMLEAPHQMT

CNC(=S)NC
inactive: outcome [1] | outcome [2] | outcome [3] | Potency [4] | outcome [5] | outcome [6] | Potency [8] | Potency [9]
active: Potency [7] 38.9 µM

Cc1cc(O)c(C(C)C)cc1Cl
inactive: outcome [1] | outcome [2] | Potency [4] | Potency [10] | outcome [5] | Potency [7] | Potency [8] | Potency [9] | Potency [11]

Fc1c(F)c(F)c(Br)c(F)c1F
inactive: outcome [1] | outcome [2] | outcome [3] | Potency [4] | outcome [5] | outcome [6] | Potency [12] | Potency [8] | Potency [11]

Cc1cc(C(=C2C=CC(=Nc3ccc(S(=O)(=O)O)cc3S(=O)(=O)O)C=C2)c2ccc(Nc3ccc(S(=O)(=O)O)cc3)cc2)ccc1N
inactive: Potency [13] | outcome [1] | outcome [2] | outcome [3] | Potency [4] | outcome [5] | outcome [6] | Potency [7] | Potency [12] | Potency [8]

COC(=O)[C@@H]1CC2=CC(=O)CC[C@]2(C)[C@@]23O[C@@H]2C[C@@]2(C)[C@@H](CC[C@@]24CCC(=O)O4)[C@H]13
inactive: Potency [13] | outcome [1] | outcome [2] | outcome [3] | outcome [5] | outcome [6] | Potency [8] | Potency [9] | Potency [11]

C=CCOC(=O)/C=C\C(=O)OCC=C
inactive: Potency [13] | outcome [1] | outcome [2] | outcome [3] | Potency [4] | outcome [5] | outcome [6] | Potency [12] | Potency [8]

C=CC(=C)CCCC(C)(C)OC(C)=O
inactive: outcome [1] | outcome [2] | outcome [14] | Potency [4] | Potency [10] | outcome [5] | outcome [6] | Potency [12] | Potency [8] | Potency [11]

c1cnc2c(n1)CCCC2
inactive: outcome [1] | outcome [2] | outcome [14] | Potency [4] | Potency [10] | outcome [5] | outcome [6] | Potency [12] | Potency [8] | Potency [9] | Potency [11]

[O]=[Bi]
inactive: activation [1] -0.308% [at 6.95 µM] | activity, negative = cytotoxic [2] 3.69% [at 6.95 µM] | activity change, negative = cytotoxicity [3] 9.83% [at 6.95 µM] | activity, negative = cytotoxicity [4] 7.56% [at 8.39 µM] | viability change, negative = cytotoxic [5] 2.46% [at 6.97 µM] | activity change, negative = cytotoxicity [8] -0.124% [at 8.39 µM] | activity, negative = inhibition [9] 92.1% [at 8.39 µM]

C[N+]1(C)CCC(=C(c2ccccc2)c2ccccc2)CC1
inactive: Potency [13] | outcome [1] | outcome [2] | outcome [14] | Potency [4] | Potency [10] | outcome [5] | outcome [6] | Potency [7] | Potency [12] | Potency [8] | Potency [11]

CCN(CC)CCNC(=O)c1ccc(NC(C)=O)cc1
inactive: Potency [13] | outcome [1] | outcome [2] | Potency [4] | Potency [10] | outcome [5] | outcome [6] | Potency [7] | Potency [12] | Potency [8] | Potency [9] | Potency [11] | outcome [15] | outcome [16]
